Source: PubChem (National Center for Advancing Translational Sciences (NCATS))
CHX counter = affects cycloheximide protein synthesis inhibition readout, counter-screen | max response, % | cell reporter, cycloheximide protein synthesis inhibition counterscreen | 300,000 tested, 12% active; in the data active means max response mostly above about 13%, no sharp cut-off; inactive means mostly below about 14%; further: read at 38.3 µM for the half of the compounds with a filed dose; 0% is about no effect
Giardia FBPA inh = blocks Giardia fructose-bisphosphate aldolase activity; AID 2451; Potency, µM (titrated, usually from 59.6 µM), inactives show at the top dose activity, negative = inhibition, most hits filed as inhibitors; A8B2U2; purified Giardia FBPA; 290,000 tested, 0.71% active; further: potency means the concentration at half of the fitted maximal effect; on the % scale 0 is the no-effect control and ±100 the full control effect; nearly all actives have a fitted effect of over 55% in size
Target sequence (A8B2U2 whole entry, looked up): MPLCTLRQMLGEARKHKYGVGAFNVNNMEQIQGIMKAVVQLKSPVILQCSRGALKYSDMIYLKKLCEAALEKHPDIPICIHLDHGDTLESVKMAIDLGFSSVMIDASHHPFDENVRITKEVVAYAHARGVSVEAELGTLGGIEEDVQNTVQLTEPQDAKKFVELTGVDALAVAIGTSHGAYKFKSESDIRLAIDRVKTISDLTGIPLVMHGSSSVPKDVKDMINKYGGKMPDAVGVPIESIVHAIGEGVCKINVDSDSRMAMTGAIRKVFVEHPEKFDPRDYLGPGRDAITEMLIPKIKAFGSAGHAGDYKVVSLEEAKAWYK
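40 nM FBPA preincubated 10 min at RT with compound (up to 57.5 uM final), then substrate plus GAPDH/TPI/NAD/arsenate coupling and diaphorase/resazurin added. Fluorescence read after 20 min at RT, 525/598 nm.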
Shiga toxin inh = inhibitors of Shiga toxin in Vero cells; Vero cells, Shiga toxin protein synthesis inhibition reporter; inhibition, % at 38.7 µM; 290,000 tested, 9.2% active; in the data active means inhibition mostly above about 28%, no sharp cut-off; inactive means mostly below about 43%; further: 0% is about no effect
LmPK inh = LmPK (Leishmania mexicana) enzyme inhibition; 290,000 tested, 0.37% active; purified LmPK, Kinase-Glo ATP luminescence, 1 h; Potency, µM (series often up to 57.5 µM), without a hit: top-dose activity change, negative = inhibition, actives largely listed as inhibitors; AID 1721; further: potency means the concentration at half of the fitted maximal effect; on the % scale 0 is the no-effect control and ±100 the full control effect
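Pyruvate kinase activity monitored as ATP production (luciferase luminescence). Conditions: 0.1 nM enzyme, 0.5 mM PEP, 0.1 mM ADP, 1 h, RT; normalized against uninhibited and no-enzyme wells.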
Tb PYK inh = T. brucei pyruvate kinase inhibition. Q57TT1. TbPYK enzyme, Kinase-Glo Plus ATP luminescence, 45 min. Potency, µM (titrated, usually from 76.8 µM), for the others: top-dose activity, negative = inhibition, usual class: inhibitors. 410,000 tested, 0.12% active; further: potency means the concentration at half of the fitted maximal effect; on the % scale 0 is the no-effect control and ±100 the full control effect; nearly all actives have a fitted effect of over 50% in size
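Activity of T. brucei pyruvate kinase was followed by Kinase-Glo Plus luminescence after the enzyme reacted 45 min at room temperature with 130 uM ADP (final) and substrate. Test compounds were added before ADP at multiple concentrations.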
Sm TGR inh = S. mansoni TGR enzyme inhibition; Q962Y6; purified TGR, DTNB reduction, TNB absorbance 405 nm; Potency, µM (highest dose often 114 µM), without a hit: at the highest dose activity change, negative = inhibition, most hits filed as inhibitors; 360,000 tested, 3% active; AID 485364; further: potency means the concentration at half of the fitted maximal effect; on the % scale 0 is the no-effect control and ±100 the full control effect; nearly all actives have a fitted effect of over 60% in size
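Kinetic colorimetric format: TGR-catalysed, NADPH-driven DTNB reduction monitored via TNB absorbance. Enzyme dispensed at 20 nM; compound exposure 15 min at room temperature before reaction start.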
* marks the source's active call; other numbers are inactive results; ? = inconclusive; . = no result shown; + = active, no number; [ ] = remark or other dose. The sample as a whole holds a higher share of hits than the screen did. Unless noted, the call rests on the fitted dose curve; in most records, active means well fitted curve in the direction sought with a large enough effect; inconclusive means small, poorly fitted or top-dose-only effect, or another doubt; inactive means no such curve, though single readings can be large; an effect the other way counts as inactive or inconclusive.

SMILES	CHX counter	Giardia FBPA inh	Shiga toxin inh	LmPK inh	Tb PYK inh	Sm TGR inh
COc1ccc(-n2cnc3cc(C(=O)NCCC4=CCCCC4)ccc32)cc1	.	.	.	.	-5.5%	7.8%
COc1cccc(OC)c1-c1nn2c(-c3ccco3)nnc2s1	56.4*	-2.3%	199.8*	-1.8%	.	?
Nc1c(C(=O)NCc2ccco2)c2nc3ccccc3nc2n1CCN1CCCCC1	-1.3	-5.8%	-10.3	1.5%	-2.2%	-17.5%
O=c1c2sccc2nc(SCc2cc(=O)n3cc(Cl)ccc3n2)n1Cc1ccccn1	40.9*	-11.4%	82.4*	-2.7%	3.9%	-4.0%
N/C(=N\OC(=O)c1ccc(Cl)cc1Cl)c1ccccc1	56.3*	14.2%	127.2*	11.2µM*	?	-20.9%
CC(=O)C1=C(C)OC(N)=C(C#N)C1c1cc2cc(C)c(C)cc2nc1Cl (stereo not drawn)	31.2*	8.4%	active	10.0%	-0.6%	0.1%
Cc1oc(/C=N/NC(=O)CN(c2ccccc2Cl)S(C)(=O)=O)cc1Br	-1.8	-6.5%	-4.1	4.3%	-6.9%	?
Cc1ccc(S(=O)(=O)Nc2cc(C)c(O)c(Sc3n[nH]c(C)n3)c2)cc1	1.3	?	17.7	-6.4%	-17.3%	44.7µM*
Cc1cccc(/C(N)=N/OC(=O)c2ccc(Br)o2)c1	90.9*	-4.6%	90.0*	-22.6%	-17.1%	2.3%
CCN1C(=O)[C@H]2[C@@H](c3ccc(OC)cc3)N[C@]3(CCCN(CC4CCCCC4)C3=O)[C@H]2C1=O	.	.	.	.	5.7%	.
Oc1ccc(CN2CCc3ccccc3C2)c2cccnc12	13.2	?	-7.0	4.7%	3.6%	31.6µM*
CC(C)CN(CC(C)C)c1nnc(NC(=O)Nc2cccc(C(F)(F)F)c2)s1	.	.	.	.	-5.0%	4.2%
Cc1ccc(C(=O)NCc2ccccn2)o1	-2.2	1.7%	-4.3	-1.6%	-3.5%	4.0%
CCc1[nH]nc2c1C(Cc1ccccc1)C(C#N)=C(N)O2 (stereo not drawn)	-1.6	-1.1%	-7.7	7.5%	0.7%	?
N/C(Cc1ccc([N+](=O)[O-])cc1)=N\OC(=O)Cc1ccc(Cl)cc1	2.2	2.1%	17.5	4.7%	-5.7%	6.0%
N/C(Cc1ccc([N+](=O)[O-])cc1)=N\OC(=O)c1ccccc1F	18.3*	-1.8%	38.5*	8.9%	-0.9%	4.6%
c1ccc(Nc2nc(NCc3ccco3)c3ccccc3n2)cc1	15.7*	-12.2%	32.9*	-1.8%	0.0%	-0.9%
COCCNC(=O)c1ccc(CS(=O)(=O)c2ccc(OC)cc2)o1	-1.6	1.4%	-6.8	5.2%	-8.4%	-32.3%
CN(C)c1ncnc2ccc(-c3ccccc3C(F)(F)F)cc12	.	-14.1%	.	.	.	.
Cc1cc(F)ccc1NC(=O)Cn1c(=O)ccc2cc(S(=O)(=O)N3CCC(C)CC3)ccc21	.	.	.	.	1.2%	4.4%
O=C(Nc1cnc2sccn2c1=O)c1ccc(Cl)cc1Cl	38.3*	1.7%	120.0*	-2.3%	-1.6%	-20.7%
Cc1ccc2cc(C)c3nnc(SCC(=O)c4cccs4)n3c2c1C	37.5*	0.7%	26.0	0.5%	?	-17.9%
COc1ccc(-c2nc3sc(CCNC(=O)C(=O)Nc4ccc(C)c(F)c4)c(C)n3n2)cc1	.	.	.	.	0.8%	-4.0%
N=C1/C(=C\c2coc3ccc(O)cc3c2=O)C(=O)N=C2SC=CN12	2.7	-29.1%	-1.8	-2.7%	-9.8%	28.2µM*
CCCCC(CCC(=O)O)(C(=O)OCC)c1csc(Nc2ccccc2)n1 (stereo not drawn)	-1.2	1.3%	-2.3	1.1%	1.6%	-28.8%
SMILES	CHX counter	Giardia FBPA inh	Shiga toxin inh	LmPK inh	Tb PYK inh	Sm TGR inh
COc1ccc(-n2c(N)c(C(=O)NCc3ccco3)c3nc4ccccc4nc32)cc1	-2.2	-19.5%	-5.2	5.3%	1.8%	44.7µM*
CCOc1ccc(-n2cc(-c3ccccc3)c3c(NCc4ccccc4)ncnc32)cc1	.	.	.	.	-1.8%	7.6%
O=C(O)CCCCCn1c(SCc2cc(=O)n3cc(Cl)ccc3n2)nc2ccsc2c1=O	-2.8	-1.4%	16.1	3.8%	6.7%	6.5%
CCC(=O)N1CCCc2cc(S(=O)(=O)N3CCC(C(=O)Nc4ccccc4CC)CC3)ccc21	.	.	.	.	-1.3%	-10.8%
COC(=O)/C=C1\C(=O)N(c2nc3ccc(OC)cc3s2)C(=S)N1c1ccc(F)cc1	0.7	5.2%	-9.6	3.3%	.	-2.7%
CC1(C)Cc2c(C#N)c(N3CCN(C(=O)c4ccco4)CC3)nc(-c3ccco3)c2CS1	-0.1	-28.6%	-8.7	3.2%	?	2.82µM*
Oc1ccc(CN2CCC(Cc3ccccc3)CC2)c2cccnc12	4.6	-4.8%	21.5	-2.5%	-2.7%	7.94µM*
N/C(=N\OC(=O)c1ccc(Cl)cc1Cl)c1cccnc1	34.9*	0.4%	90.7*	?	-3.4%	0.0%
COCCN1CCN(C(=O)c2ccc3nc(Cc4ccc(OC)c(OC)c4)oc3c2)CC1	10.3	.	14.4	-8.1%	-10.9%	?
Cc1cccc(/C(N)=N/OC(=O)c2ccc(Cl)cc2Cl)c1	70.2*	0.4%	72.1*	7.94µM*	?	-7.3%
Cc1nn(-c2ccccc2)c2nc(C3CC3)cc(C(=O)Nc3ccc(F)cc3)c12	.	.	.	.	0.9%	4.8%
c1csc(-c2nc(-c3ccc(-c4ccon4)s3)no2)c1	56.1*	1.7%	65.4*	-9.0%	2.1%	0.6%
COc1ccc(/C=C/c2nc3cc(-c4ccccc4)ccc3o2)cc1O	97.1*	-0.4%	99.8*	7.0%	-5.7%	2.4%
Cc1cccc(Nc2nc(NCc3ccco3)c3ccccc3n2)c1	11.1*	?	23.3	0.3%	-1.1%	-4.7%
Cc1ccc2nc(N3C(=O)CNC3=S)sc2c1	47.1*	?	56.2*	?	-25.6%	5.6%
O=C(CN1CCC2(CC1)OCCO2)c1ccc2cc[nH]c2c1	10.8	2.2%	-4.0	7.8%	-12.4%	44.7µM*
COc1ccc(Cc2nc3ccc(C(=O)N4CCOCC4)cc3o2)cc1	67.9*	.	+	-4.3%	-0.8%	-23.4%
COc1ccc(OC)c(/C=C/c2ccc3cccc(O)c3n2)c1	58.5*	-1.1%	89.2*	2.6%	.	-18.3%
CCOc1ccc(NC(=O)NCCN2CCN(c3cc(Cl)ccc3C)CC2)cc1	.	.	.	.	1.9%	-1.3%
Cc1ccc(Cc2cnc(NC(=O)c3ccc4c(c3)CC(c3ccccc3)OC4=O)s2)cc1 (stereo not drawn)	.	.	.	.	2.5%	0.2%
CNc1ccccc(-c2ccc3ccccc3n2)c1=O	59.3*	?	52.2*	-4.6%	-4.8%	-12.0%
Cc1cccc(N/N=C/c2ccncc2)c1	34.0*	-18.6%	45.0*	-4.1%	-2.9%	-10.7%
